Measurements reported in PMC10726135, “HNF4α isoforms regulate the circadian balance between carbohydrate and lipid metabolism in the liver”.
Over roughly 18,000 sequences, “log2 normalized intensity” has its median near 0.39; the highest 2% begin near 6.6. The sample holds the highest values, similar sequences and a random draw of the others, so the mix is not that of the screen.

The sequences below were run against T1, HNF4alpha2 (COS-7 nuclear extract) (Homo sapiens, UniProt P41235 1-474) (assay: protein-binding microarray; COS-7 nuclear extract on double-stranded Agilent 4x180k PBM; binding buffer, salt, pH and temperature not given in the material; high values mean tight binding). Details: chain copies: 2; label: 3' end of strand 1 on the slide; dsDNA, one strand shown.
T1 sequence: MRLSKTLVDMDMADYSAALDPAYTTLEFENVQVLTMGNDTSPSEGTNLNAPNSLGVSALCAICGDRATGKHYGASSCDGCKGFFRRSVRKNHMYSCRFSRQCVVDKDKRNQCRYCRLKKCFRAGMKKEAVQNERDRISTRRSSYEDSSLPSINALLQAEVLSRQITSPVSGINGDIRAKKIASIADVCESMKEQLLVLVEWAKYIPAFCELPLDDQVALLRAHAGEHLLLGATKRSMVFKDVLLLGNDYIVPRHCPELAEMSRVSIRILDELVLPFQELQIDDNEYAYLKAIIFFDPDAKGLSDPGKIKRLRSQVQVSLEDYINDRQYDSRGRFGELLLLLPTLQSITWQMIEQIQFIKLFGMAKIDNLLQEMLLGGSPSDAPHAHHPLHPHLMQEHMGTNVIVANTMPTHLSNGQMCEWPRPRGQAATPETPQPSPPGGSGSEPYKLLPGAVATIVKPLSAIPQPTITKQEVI
Summary of the method: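 Double-stranded oligonucleotides of ~60 nt, representing ~44,000 test sequences in quadruplicate, made up a custom Agilent SurePrint G3 4x180k array. Nuclear extracts from COS-7 cells transiently transfected by CaPO4 with a human HNF4α isoform expression vector were applied, and bound HNF4α was imaged at 2-µm resolution on an Agilent G2565CA scanner. Binding signal refers to the background-corrected, normalized gProcessedSignal output of Agilent software.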

Sequence	binding signal [log2 normalized intensity]
CCGCAGTGGGAGAGCAAGGGTCAAGGGTCAGCCTAGGGAGATTAGAGTATCGGTCGA	6.65
GAATTCTTGACTTTGGACTTTCAAAAGTTAGCCTAGGGAGATTAGAGTATCGGTCGA	4.21
CTTGGGGGAGGAGGGCAACCTTTGAACTGGGCCTAGGGAGATTAGAGTATCGGTCGA	5.3
ACCACCTTCCCCCATCCCCAACAAAGCTCTGCCTAGGGAGATTAGAGTATCGGTCGA	4.7
TGGCTGGCGGCTAGTGTACAGGTGACCTTTGCCTAGGGAGATTAGAGTATCGGTCGA	7.2
GCACTGATAAGCGTATTTCAACCTTTGATCGCCTAGGGAGATTAGAGTATCGGTCGA	7.8
GACTGTCTTAGGAAAGAACAGGTCAAAGGTGCCTAGGGAGATTAGAGTATCGGTCGA	3.91
TCATTTCAGCCTTAACTCAAAAGGCCAAAGGCCTAGGGAGATTAGAGTATCGGTCGA	-0.978
CCCACAGAGGGGGTTTGTTTTTTGCCCTTTGCCTAGGGAGATTAGAGTATCGGTCGA	4.6
ATAGGAGGATTTTATTCAGGTGGCCACTGGGCCTAGGGAGATTAGAGTATCGGTCGA	1.03
AGGCTGGGGCCCCATCGACCTTTGCTCCCGGCCTAGGGAGATTAGAGTATCGGTCGA	9.6
GATACAACGGTTCAAAGGACAGACTTTGGAGCCTAGGGAGATTAGAGTATCGGTCGA	3.39
AGGATGGGCCATGACCTTTACCCCCATTTGGCCTAGGGAGATTAGAGTATCGGTCGA	7.65
ACCCTGAATGTGTGCTGGCCTGGTTCCTTCGCCTAGGGAGATTAGAGTATCGGTCGA	0.887
CTCCCAAGGTATCCTCCTAGAGTCCAAGGTGCCTAGGGAGATTAGAGTATCGGTCGA	2.68
TCACAGTGTGGGGCAAATCTGAGGTCAAAGGCCTAGGGAGATTAGAGTATCGGTCGA	2.22
CCCTCCCCCCACTCAAAATAGGAGTTAAGGGCCTAGGGAGATTAGAGTATCGGTCGA	2.45
GGGCACCGCCTCCACACCCCAGCCTGCCCTGCCTAGGGAGATTAGAGTATCGGTCGA	3.1
TGCTTGGAATGCTATTTGCATTGACACAACGCCTAGGGAGATTAGAGTATCGGTCGA	0.296
CTGGACTATGCCTTGAACTTTAAGGCACCTGCCTAGGGAGATTAGAGTATCGGTCGA	1.07
GAGTTCTTCAAGTCAGTCAAAATGAATAGTGCCTAGGGAGATTAGAGTATCGGTCGA	1.32
CTGGTCGACCTCCCCGTCACCCTCCCCGCCGCCTAGGGAGATTAGAGTATCGGTCGA	6
CCATCAGTGGACTTTGACCTTGTTTTCAATGCCTAGGGAGATTAGAGTATCGGTCGA	9.03
AATCAACCTTTGATCGTTTGCATGCAGGGCGCCTAGGGAGATTAGAGTATCGGTCGA	3.25

Sequence	binding signal [log2 normalized intensity]
CACCTTTTTTGGCCTTTACCCCTTGAGTTTGCCTAGGGAGATTAGAGTATCGGTCGA	3.93
CTCTTTTCTTTGTACCGTATTTCAGACCACGCCTAGGGAGATTAGAGTATCGGTCGA	2.19
TTTCTCCTCTCTGGGCTTCCATTGTGATTCGCCTAGGGAGATTAGAGTATCGGTCGA	1.02
TGCAGCAAAACTTTAGGACTTTGAACCTTGGCCTAGGGAGATTAGAGTATCGGTCGA	8.63
TTCCTCCCACTCTGACATCCCCCTTTCTCTGCCTAGGGAGATTAGAGTATCGGTCGA	3.26
CAAATTGCTGACTTTCTGTGTCTTGGCAGTGCCTAGGGAGATTAGAGTATCGGTCGA	1.59
AAGTTGGAATTTGGGTGATCCTGGTAGCAGGCCTAGGGAGATTAGAGTATCGGTCGA	0.0957
ATTACATATTAACCTTTGCCCCAGCTGTCAGCCTAGGGAGATTAGAGTATCGGTCGA	5.74
TTCTGGTCAAAGGTCAATGAAGCTCTTGCTGCCTAGGGAGATTAGAGTATCGGTCGA	5.65
TGATGACTTTTGACCCCAGGGGAAACTCCAGCCTAGGGAGATTAGAGTATCGGTCGA	3.99
TTTTTTTTTTGAGATGGAATCTTGCCCTGTGCCTAGGGAGATTAGAGTATCGGTCGA	3.18
TCTGCAAGGCAACTGACCTTTGGATCTGGGGCCTAGGGAGATTAGAGTATCGGTCGA	7.21
TTGAGCTGGATGACCTTTGTCCTGGCACAAGCCTAGGGAGATTAGAGTATCGGTCGA	7.13
CAGTCACAGCAGTGGACTTTGACCTTGGCAGCCTAGGGAGATTAGAGTATCGGTCGA	10.2
GTTCCGCGGTCCGCAGCGCTGGTGGCTGCAGCCTAGGGAGATTAGAGTATCGGTCGA	-0.919
GTCTTAGGGACTAAGCTTGTAGACCAAGGAGCCTAGGGAGATTAGAGTATCGGTCGA	0.172
CAGCAGGGCACCGCCTCCACACCCCAGCCTGCCTAGGGAGATTAGAGTATCGGTCGA	3.03
TTCACCCCATTTTGTCCCTCCCTGCAGCTGGCCTAGGGAGATTAGAGTATCGGTCGA	4.07
AAACAATGACCTCTGCACCCTTCCCTGAGTGCCTAGGGAGATTAGAGTATCGGTCGA	3.51
ATTCCAAGAAGAGCCAATAGTACACATCAAGCCTAGGGAGATTAGAGTATCGGTCGA	-0.572
GTGGTCATGTAGGTGTCTCAGGAATGTCCTGCCTAGGGAGATTAGAGTATCGGTCGA	1.85
CAGAGGCTTCCTCTTTGGTGCAAAGGTCAGGCCTAGGGAGATTAGAGTATCGGTCGA	6.86
AATTCATCTCTAAGCTACTGAAAATGACCTGCCTAGGGAGATTAGAGTATCGGTCGA	3.39
TCCTTTTGACCACAGTTATCTCCCCAGCTTGCCTAGGGAGATTAGAGTATCGGTCGA	2.47
